Experimental data taken from PMC4552634, “A New Set of Chemical Starting Points with Plasmodium falciparum Transmission-Blocking Potential for Antimalarial Drug Discovery” (PLoS ONE, 2015).
Where two headings read alike, the source gives them in different places. The whole screen tested about 13,000 compounds, of which about 3,200 (25%) showed an effect of 50% or more. Some of the results follow.

Tested on: P. falciparum stage V gametocytes
Design: BacTiter-Glo ATP luminescence viability of purified stage V gametocytes in 384-well plates, per cent inhibition versus DMSO
Settings: 48 h, 5 µM, inhibitor

Row | SMILES | % Inhibition | % Inhibition (% Inhibition)
1 | Nc1ccncc1C(=O)NCCCCN1CCN(c2nsc3ccccc23)CC1 [TCMDC-137310] | 70.91% | 
2 | CCn1cc(C(=O)O)c(=O)c2cc(F)c(N3CCN(S(=O)(=O)c4ccc(N)cc4)CC3)cc21 [TCMDC-125809] | 2.438% | 
3 | Cc1cc(N[C@@H](Cc2ccccc2)C(=O)Nc2ccccc2)nc(NCCN2CCCC2)n1 [TCMDC-134925] | 33.54% | 
4 | O=c1cc(NCCCNCc2ccc(C(F)(F)F)cc2F)[nH]c2ccccc12 [TCMDC-139427] | 7.285% | 
5 | Cc1ccc2c(NN=Cc3cccc(Cl)c3)cc(C)nc2c1 [TCMDC-142064] | 91.21% | 
6 | CCc1ccc(C2CCN(CCCCNC(=O)c3ccc(NC(=O)c4ccc(Cl)cc4)cc3)CC2)c(OC)c1 [TCMDC-138377] | -11.09% | 
7 | O=c1cc(NCCC2CC=CCN2Cc2ccc(Cl)c(Cl)c2)[nH]c2ccccc12 (stereo not shown) [TCMDC-139445] | 3.776% | 
8 | CCN(CC)CCNc1c2ccc(Cl)cc2nc2ccc(OC)nc12 [TCMDC-137937] | -10.21% | 
9 | C=CCn1c(Cc2ccccc2)nnc1Sc1ccc(C#N)c([N+](=O)[O-])c1 [TCMDC-135614] | 45.02% | 
10 | COc1ccc(C(=O)NCCCCN2CCC(c3ccc4c(c3OC)CCCC4)CC2)cc1-c1ccc(C(F)(F)F)cc1 [TCMDC-138700] | -81.5% | 
11 | CCN(CC)CCN(Cc1ccc(-c2ccc(C(F)(F)F)cc2)cc1)C(=O)Cn1c(SCc2ccc(F)cc2)nc(=O)c2ccccc21 [TCMDC-140983] | 87.16% | 
12 | CC(=O)c1ccc(N2CCN(CCC3(c4ccc(Cl)c(Cl)c4)COCN(C(=O)c4ccccc4)C3)CC2)cc1 (stereo not shown) [TCMDC-141761] | 30.09% | 
13 | Cc1ccc(C(=O)Nc2ccc(Nc3ccnc4cc(-c5ccncc5)ccc34)cc2O)cc1 [TCMDC-138294] | -17.41% | 
14 | Cc1ccc2nc(C)cc(NC(=O)Nc3ccc(N(C)C)cc3)c2c1 [TCMDC-140108] | -84.19% | 
15 | FC(F)(F)c1ccc(NC(=S)NC2CCC(CN3CCC(c4c[nH]c5ccccc45)CC3)CC2)cc1 (stereo not shown) [TCMDC-140198] |  | 109.8%
16 | COc1cc2nc(-c3ccccc3)nc(N3CCN(C(=O)c4ccco4)CC3)c2cc1OC [TCMDC-125059] | -9.427% | 
17 | C=CCn1ccc2c3c(N)nc(N)nc3ccc21 [TCMDC-137995] | 79.96% | 
18 | Oc1ccc2ccccc2c1CNC1CCCCCC1 [TCMDC-137607] | 9.064% | 
19 | O=C(Nc1ccc(C(F)(F)F)cc1)N[C@H]1CCN(CCCCCNC(=O)C2CC2c2ccc(Cl)c(Cl)c2)C1 (stereo partly drawn) [TCMDC-136272] | 93.26% | 
20 | O=C(CCc1cnc[nH]1)Nc1cccc(-c2cccc(-c3nc4ccc(C(F)(F)F)cc4[nH]3)c2)c1 [TCMDC-132157] | -1.759% | 
21 | O=C(C=Cc1cccc(Cl)c1Cl)NC1CCC(CN2CCC(c3c[nH]c4ccccc34)CC2)CC1 (stereo not shown) [TCMDC-139910] |  | 41.2%

Row | SMILES | % Inhibition | % Inhibition (% Inhibition)
22 | COC(=O)c1ccccc1N1CCN(CCCCNC(=O)c2ccc(NC(=O)c3cc(Cl)cc(Cl)c3)cc2)CC1 [TCMDC-138235] | 7.414% | 
23 | O=C1COC2(CN1C1CCN(Cc3ccc(O)c(Cl)c3)C1)c1ccccc1-c1ccccc12 (stereo not drawn) [TCMDC-136342] | -3.473% | 
24 | O=C(Nc1ccccc1Cl)NC1CCC(CN2CCC(c3c[nH]c4ccccc34)CC2)CC1 (stereo not shown) [TCMDC-140176] |  | -4.106%
25 | COc1ccc(OCCCN2CCN(CC(c3ccc(F)cc3)N3CCN(C(C)C)CC3)CC2)c2ccccc12 (stereo not drawn) [TCMDC-135639] | 74.93% | 
26 | COc1ccc(NS(=O)(=O)c2cc(NC(=O)Cn3ccccc3=O)ccc2N2CCCCC2)cc1 [TCMDC-124874] | 16.03% | 
27 | O=C(Nc1ccccc1Cl)NC1CCC(CN2CCC(c3c[nH]c4ccccc34)CC2)CC1 (stereo not shown) [TCMDC-140196] |  | 17.3%
28 | O=C(c1cc(C(=O)Nc2ccccc2)c(=O)n(-c2ccccc2)c1)c1cc(Cl)ccc1O [TCMDC-124511] | 30.05% | 
29 | O=[N+]([O-])c1cccc(CNCC2CCN(CCc3ccccc3)CC2)c1 [TCMDC-141210] | 2.081% | 
30 | O=C(NC1CCC(CN2CCC(c3c[nH]c4ccccc34)CC2)CC1)c1cc2cccc([N+](=O)[O-])c2[nH]1 (stereo not drawn) [TCMDC-139879] | 95.83% | 
31 | CCCC(C)Nc1nc(C)cc(N[C@@H](Cc2ccccc2)C(=O)NCCc2ccccc2)n1 (stereo partly drawn) [TCMDC-134766] | 6.892% | 
32 | CN1CCN(c2cccc(-c3nnc(-c4ccc(OCC(=O)NCc5ccc(C(F)(F)F)cc5)c([N+](=O)[O-])c4)o3)c2)CC1 [TCMDC-134942] | 2.294% | 
33 | Cn1cc(C2CCN(CCCCCNC(=O)/C=C/c3ccc(Cl)c(Cl)c3)CC2)c2cc(O)ccc21 [TCMDC-139364] | -26.1% | 
34 | CN(CCCN(C)c1cc(NC(=O)c2ccc(F)cc2)ccn1)Cc1cccc(F)c1 [TCMDC-135041] | -7.091% | 
35 | COc1ccc(Br)cc1C1Nc2ccc3ccccc3c2C2=C1C(=O)CC(c1ccccc1)C2 (stereo not drawn) [TCMDC-125675] | 55.64% | 
36 | CCCCCCCc1c(C)[nH]c2c(OC)cccc2c1=O [TCMDC-138016] | 17.32% | 
37 | O=C(NC1CC1)c1cnc(N2CCC(Oc3ccc(Cl)cc3)CC2)c(Cl)c1 [TCMDC-134040] | 28.34% | 
38 | CC=Cc1cc(Cc2cnc(N)nc2N)cc(CCC)c1OC [TCMDC-137634] | -1.983% | 
39 | CCCN1CCN(CCCNC(=O)c2cc3c(Cl)nc4ccc(C)cc4c3s2)CC1 [TCMDC-124441] | 16.62% | 
40 | O=C(/C=C/c1ccc(Cl)c(Cl)c1)NCCCCCN1CCC(NC(=O)Nc2ccccc2Cl)CC1 [TCMDC-135710] | -61.78% | 
41 | O=C(/C=C/c1c(Cl)cccc1Cl)NC1CCC(CN2CCC(c3c[nH]c4ccccc34)CC2)CC1 (stereo not shown) [TCMDC-139856] |  | 7.287%
42 | O=S(=O)(NCCN1CCCC1)c1ccc(-c2ccccc2CNC2Cc3ccccc3C2)cc1 [TCMDC-132210] | 61.07% | 

Row | SMILES | % Inhibition | % Inhibition (% Inhibition)
43 | COc1ccc(NC(=O)Nc2cccc(-c3ccc(-c4nc5ccc(C(F)(F)F)cc5[nH]4)cc3)c2)cc1 [TCMDC-133244] | -27.48% | 
44 | O=C(/C=C/c1c(Cl)cccc1Cl)NC1CCC(CN2CCC(c3c[nH]c4ccccc34)CC2)CC1 (stereo not shown) [TCMDC-139858] |  | -12.84%
45 | Cc1cc2[nH]c(-c3ccc(C(=O)NCCCN4CCN(c5cccc(Cl)c5)CC4)cc3)nc2cc1Cl [TCMDC-140027] | -17.26% | 
46 | CC1(C)N=C(N)N=C(N)N1c1ccc(I)cc1 [TCMDC-124271] | 5.763% | 
47 | O=C(Nc1ccccc1OC(F)(F)F)NC1CCC(CN2CCC(c3c[nH]c4ccccc34)CC2)CC1 (stereo not shown) [TCMDC-140203] |  | -4.21%
48 | FC(F)(F)c1ccc(NC(=S)NC2CCC(CN3CCC(c4c[nH]c5ccccc45)CC3)CC2)cc1 (stereo not shown) [TCMDC-140178] |  | 78.37%
49 | Cc1[nH]c(C)c(-c2ccc(Nc3ccc(C(F)(F)F)cn3)cc2)c(=O)c1Br [TCMDC-135546] | 74.1% | 
50 | O=C(Nc1cc(C(F)(F)F)cc(C(F)(F)F)c1)NC1CCC(CN2CCC(c3c[nH]c4ccccc34)CC2)CC1 (stereo not shown) [TCMDC-140199] |  | -51.42%
51 | CN1CCN(CCNc2c3ccccc3nc3c2ccc2ccccc23)CC1 [TCMDC-137723] | 92.22% | 
52 | O=C(Nc1cc(C(F)(F)F)cc(C(F)(F)F)c1)NC1CCC(CN2CCC(c3c[nH]c4ccccc34)CC2)CC1 (stereo not shown) [TCMDC-140180] |  | 75.46%
53 | CN1CCC(NC(=O)c2cccc(Nc3cc(Nc4cccc(Br)c4)ncn3)c2)CC1 [TCMDC-124773] | -81.1% | 
54 | O=C(Nc1ccc(OC2CCN(Cc3ccc(F)cc3)C2)cc1)c1ccco1 (stereo not shown) [TCMDC-133758] | 44.14% | 
55 | O=C(NCCc1ccccc1)N(Cc1cccc(-c2ccc(CNCc3ccc4c(c3)OCO4)cc2)c1)C1CCN(Cc2ccccc2)CC1 [TCMDC-140619] | 40.48% | 
56 | Cc1cc(C(=O)Nc2ccc3c(c2)CCN3C2CCN(Cc3cccc4cc[nH]c34)C2)no1 (stereo not drawn) [TCMDC-135085] | 42.96% | 
57 | O=C(Nc1ccccc1OC(F)(F)F)NC1CCC(CN2CCC(c3c[nH]c4ccccc34)CC2)CC1 (stereo not shown) [TCMDC-140185] |  | -31.33%
58 | CCN(CC)CCN(Cc1ccc(-c2ccc(C(F)(F)F)cc2)cc1)C(=O)Cn1c(CCc2ccc(F)c(F)c2)cc(=O)c2ccccc21 [TCMDC-141026] | 39.3% | 
59 | Cc1nc2c(c(O)c1Cl)-c1ccc(Oc3cccc(C(F)(F)F)c3)cc1C2=O [TCMDC-136021] | 8.301% | 
60 | Cc1cc(NCCC(=O)Nc2ccccc2)nc(NCCOc2ccccc2)n1 [TCMDC-134878] | 88.65% | 
61 | Nc1ncc(-c2ccc3[nH]ccc3c2)c2ccc(-c3ccncc3)cc12 [TCMDC-133396] | 22.16% | 
